D2 antag – antagonists of human D2 dopamine receptor; P14416; HEK293 TREx D2 cells, calcium flux, dopamine EC80; inhibition, % at 10 µM; 340,000 tested, 2% active; AID 485344; in the data active means inhibition above about 30%; inactive means below that, where a call was filed; further: 0% is about no effect
Target sequence (P14416 whole entry, looked up): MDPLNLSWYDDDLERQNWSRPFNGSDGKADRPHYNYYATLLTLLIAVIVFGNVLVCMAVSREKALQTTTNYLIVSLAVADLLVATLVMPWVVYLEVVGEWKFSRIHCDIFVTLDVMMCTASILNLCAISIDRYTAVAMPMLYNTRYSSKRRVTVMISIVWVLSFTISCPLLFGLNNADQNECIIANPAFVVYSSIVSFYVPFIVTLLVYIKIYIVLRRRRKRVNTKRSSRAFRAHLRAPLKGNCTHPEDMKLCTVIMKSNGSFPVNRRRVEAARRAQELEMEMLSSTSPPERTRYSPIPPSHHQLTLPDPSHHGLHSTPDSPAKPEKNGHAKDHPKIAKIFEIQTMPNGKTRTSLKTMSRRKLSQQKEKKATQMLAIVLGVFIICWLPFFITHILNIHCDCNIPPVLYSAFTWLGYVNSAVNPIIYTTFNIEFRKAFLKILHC
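Inhibition of EC80 dopamine-driven calcium flux, recorded kinetically, defines activity here; cells are a tetracycline-induced HEK293 T-REx line expressing force-coupled D2.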
D2 PAM-1 – potentiates the human D2 dopamine receptor allosterically. AID 624464. DiscoveRx D2 beta-arrestin cells, luminescence, 90 min; 100% = 57 uM dopamine signal. P14416. 360,000 tested, 0.23% active. potentiation, % (concentration not given with the values); in the data active means potentiation above about 50%; inconclusive means mostly about 30% to 49%
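PathHunter beta-arrestin assay in DiscoveRx D2 cells. Compounds were added with an EC20 of dopamine (50 nM final) for 90 min at 37 deg C. Luminescence was read 1 h after detection reagent, with 57 uM dopamine as the EC100 control.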
D2 PAM-2 – positive allosteric modulators of human D2 dopamine receptor | HEK293 T-REx D2, calcium flux, EC20 dopamine potentiation | potentiation, % at 10 µM | 340,000 tested, 0.34% active;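 active means potentiation over 3 SD above the plate norm, cut at about 30% in these data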; further: 0% is about no effect
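Cells plated with tetracycline inducer and held overnight at 30 C; calcium dye loaded 30–90 min at room temperature; baseline taken, compound added and read 180 s; EC20 dopamine then added and read 180 s.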
D2 ag-1 – agonists of human D2 dopamine receptor (beta-arrestin); P14416; activation, % (concentration not given with the values); 360,000 tested, 0.084% active; DiscoveRx PathHunter D2 beta-arrestin, luminescence, 90 min; 100% = 57 uM dopamine signal; in the data active means activation above about 40%; inconclusive means between about 15% and that limit
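Agonist mode: compounds alone added to overnight-plated D2 PathHunter cells for 90 min at 37 C, with 57 uM final dopamine (EC100) defining full response. Beta-arrestin recruitment detected by chemiluminescent reagent, read after 1 h at ambient temperature.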
D2 ag-2 – agonists of human D2 dopamine receptor; activation, % at 2 µM; 340,000 tested, 0.53% active; HEK293 T-REx D2 cells, calcium flux agonist mode; P14416;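 active means activation over 3 SD above normal in the single-dose calcium agonist read, cut at about 30% in these data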; further: 0% is about no effect
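Calcium-flux readout, 1 cycle/sec over 180 s following compound pin transfer, in inducible HEK293 Trex D2 cells (force-coupled); dopamine controls included. Positive calcium responses during this window marked compounds as potential agonists.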
An asterisk follows results filed as active; ? = inconclusive; nt = not tested or not shown. Shown are actives, neighbours in structure and some others; about 2.4% of the full set was active somewhere.

SMILES | D2 antag | D2 PAM-1 | D2 PAM-2 | D2 ag-1 | D2 ag-2
CCCCn1c(=O)[nH]c2nc3cc(N)ccc3nc2c1=O | -24 | 22 | -9 | -3 | 61*
Cc1ccc(CNC(=O)C(CC(C)C)NS(=O)(=O)c2ccc3c(c2)oc(=O)n3C)cc1 (stereo not drawn) | nt | nt | 4 | nt | 0
COC(=O)[C@@H]1C[C@@H]2CC[C@@H](O)C[C@@H]2N1Cc1ccc(OC)cc1 | 39* | -4 | 9 | -2 | 1
O=C(CN1C(=O)COc2ccc(S(=O)(=O)NC3CCCC3)cc21)Nc1ccc(Cl)cc1 | nt | nt | 3 | nt | nt
N#C/C(=C\c1ccc(N2CCOCC2)o1)C(=O)NCCc1ccccc1 | 46* | -7 | 3 | 6 | 21
COc1ccc(/C=C2\SC(=O)N(CCNC(=O)C3CC(=O)N(c4ccccc4)C3)C2=O)cc1 (stereo not drawn) | -8 | 2 | 37* | 1 | 0
CCN(CCNc1ccc(Cl)cc1[N+](=O)[O-])C(=O)c1cc([N+](=O)[O-])c(N(C)C)cc1OC | 34* | -21 | -8 | -5 | 0
CCOc1ccc(NC(=O)C(=O)NCCc2sc(-c3ccc(C)cc3)nc2C)cc1 | nt | nt | -4 | nt | 1
COc1ccccc1C1SCCN1S(=O)(=O)c1cccc(C(F)(F)F)c1 (stereo not drawn) | 47* | -8 | -2 | -1 | 1
C[C@H]1CCCCO[C@@H](CN(C)C(=O)NC2CCCCC2)[C@@H](C)CN([C@@H](C)CO)C(=O)c2cc(NC(=O)Cc3ccccc3)ccc2O1 | nt | -10 | nt | -4 | nt
CC(C)(C)c1ccccc1OCCOCCN1CCCCCC1 | 31* | -10 | -27 | 3 | 0
CN(C)/C=C1\C=C2C(=O)c3ccccc3N2C1=O | 18 | 4 | -7 | 5 | 96*
COc1cc(C(=O)NC2CC3CCCC(C2)N3Cc2ccccc2)cc(OC)c1OC (stereo not drawn) | 84* | -7 | -32 | -2 | -1
COc1cccc(-c2cn3c(n2)sc2cc(C(=O)NCCCc4ccccc4)ccc23)c1 | nt | nt | 10 | nt | 0
O=C(CCNS(=O)(=O)c1ccc(Br)cc1)NC1CCN(Cc2ccccc2)CC1 | nt | -43 | nt | -2 | nt
O=C(CN1CCc2ccccc2C1)N1CCN(S(=O)(=O)c2ccccc2)CC1 | 7 | -5 | -11 | 6 | 35*
O=C(Nc1ccccc1OCc1cc(=O)n2ccccc2n1)c1ccccc1F | nt | nt | 9 | nt | 0
CS(=O)(=O)Nc1cccc(C2=NN(S(=O)(=O)c3ccc(F)cc3)C(c3cccs3)C2)c1 (stereo not drawn) | 31* | -8 | -8 | -4 | 4
CCc1ccc(NC(=O)Cn2c(=O)c(-c3ccccc3NC(C)=O)nc3ccccc32)cc1 | nt | nt | -27 | nt | -1
CCSc1nnc(NC(=O)c2csc3c2CCC(C)C3)s1 (stereo not drawn) | nt | 1 | nt | 0 | nt
COc1ccc(CN2CCC(n3nccc3NC(=O)c3ccc4c(c3)OCO4)CC2)cc1C | 45* | -32 | -12 | 2 | 1
O=c1[nH]c(=O)n(C(c2ccccc2)(c2ccccc2)c2ccccc2)cc1N(CCO)CCO | nt | -13 | nt | -8 | nt
O=C(CC12CC3CC(CC(C3)C1)C2)N/N=C/c1ccncc1 | 4 | -14 | -8 | -3 | 1
O=C(NCCNC(=O)c1ccc(-c2cccc(Cl)c2)o1)c1cnccn1 | nt | -14 | nt | 2 | nt
O=C(N/N=C/c1cccc(O)c1)N/N=C/c1cccc(O)c1 | 24 | 3 | -4 | 2 | 2
SMILES | D2 antag | D2 PAM-1 | D2 PAM-2 | D2 ag-1 | D2 ag-2
COc1ccc(CC(=O)OC(C)C(=O)c2ccc(C)cc2)cc1 (stereo not drawn) | 1 | -2 | 2 | -6 | 2
O=C(Cn1c(=O)n(-c2ccc(Cl)cc2)c(=O)c2sc3ccccc3c21)NC1CCCC1 | nt | nt | -2 | nt | 1
Cc1cc(C)c2sc(NNC(=O)C3COc4ccccc4O3)nc2c1 (stereo not drawn) | 33* | -6 | -3 | -4 | -1
CC(=O)c1cccc(N(CC(=O)Nc2ccccc2F)S(C)(=O)=O)c1 | 46* | 1 | -12 | -2 | 0
Cc1ccc(S(=O)(=O)N2CCCCC2)cc1NC(=O)COC(=O)C1=COCCO1 | 12 | -5 | 38* | -1 | 1
CCC(=O)N1CCCC(C(=O)Nc2ccc3cn[nH]c3c2)CC1 (stereo not drawn) | nt | -6 | nt | 3 | nt
CCNc1nc(NCC)n2c(SCC(=O)Nc3ccc(OC(F)F)cc3)nnc2n1 | nt | 4 | nt | 1 | nt
COc1cc(OC)c(NC(=O)CCS(=O)(=O)c2ccc3c(c2)oc(=O)n3C)cc1Cl | nt | nt | 0 | nt | 0
COc1ccc(CN2CCC(CO)(Cc3ccccc3)CC2)cc1Cn1cccn1 | 37* | -5 | -18 | -6 | -1
Cc1cccc(C)c1NC(=O)C(c1cccs1)N(Cc1ccco1)C(=O)Cn1nnc2ccccc21 (stereo not drawn) | 5 | 13 | 35* | -11 | 0
O=C(O)c1ccc(Cl)c(NC(=S)NC(=O)c2cccc(COc3ccccc3)c2)c1 | 36* | -4 | 12 | 2 | -1
CSc1ccc(/C=C/C(=O)OCC(=O)N2CCN(S(=O)(=O)c3ccc(C)cc3C)CC2)cc1 | 41* | -4 | -2 | 3 | 0
CCOC(=O)c1cc(-c2ccccc2)n(CCC(=O)NC2CCCCC2)c1C | nt | nt | 9 | nt | 0
Cc1csc(NC(=O)c2ccc3ccccc3n2)n1 | 10 | -7 | 16 | -1 | 7
O=C(CN1CCN(S(=O)(=O)c2ccc(Cl)cc2)CC1)Nc1ccc(F)cc1F | 39* | 1 | -7 | -1 | 1
Cc1ccc(/C=N/N2CCN(c3ccccn3)CC2)cc1 | -15 | -8 | 13 | -1 | 1
CCNC(=S)N(CCc1c(C)[nH]c2ccc(OC)cc12)Cc1cccnc1 | -19 | 5 | 33* | 0 | -1
CCOC(=O)CNc1ncnc2c1nnn2C | nt | nt | 13 | nt | -1
Cc1ccc(C)c(N2CCN(CCCNC(=O)Cn3cccc3C(=O)c3ccccc3)CC2)c1 | 41* | -26 | -46 | -2 | 0
Cc1ccccc1-n1c(-c2ccncc2)n[nH]c1=S | 17 | -2 | 8 | -2 | 2
c1ccc(Cc2c[nH]c3ccccc23)cc1 | -6 | -3 | 6 | 6 | 0
CCOc1ccc(S(=O)(=O)Nc2cccc(C(=O)N3CCN(c4ccccc4O)CC3)c2)cc1 | -7 | 2 | 6 | 5 | 5
Cn1c2ccc(F)cc2c2ncn(CCN3CCOCC3)c(=O)c21 | 5 | -3 | -2 | -1 | 2
COc1ccc(C(=O)NNC2=Nc3cccc4cccc2c34)cc1 | 63* | -27 | -27 | 0 | 2
ONC(=Nc1ccc(Cl)cc1)c1ccc(Cl)cc1 | -3 | 1 | 9 | 0 | 0
COc1ccc(-c2nnc(SCc3ccccn3)n2C)cc1 | -14 | -4 | 1 | -5 | -1
CCOC(=O)c1c(C)oc2c1cc(O)c1ccccc12 | 0 | 58* | 3 | 9 | 0
O=C(CN1C(=O)C(=O)c2ccccc21)c1ccccc1 | 3 | -5 | -4 | -17 | -2
Clc1ccc(Cl)c(OCCCCN2CCCCC2)c1 | 86* | -15 | -31 | -3 | -2
